# Compound activity deposited in PubChem BioAssay by The Scripps Research Institute Molecular Screening Center.
# In the library only some 0.9% were active in any assay of this set; here they are far more common.
# SRC3 TRFRET art = TR-FRET artefact, counter-screen to PPARgamma/SRC-3 agonist assay | PPARgamma/SRC-3 format; active compounds read high | TR-FRET ratio at 8 µM | 99,000 compounds, 0.39% hits | AID 1048
# PPARg SRC3 recr = agonists of human PPARgamma SRC-3 coactivator recruitment; P37231; biochemical PPARgamma/SRC-3 coactivator recruitment assay; activation, % at 8 µM; 200,000 compounds, 0.26% hits; AID 731; in the data active = activation above about 23%;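 also: 0% = DMSO and 100% = reference agonist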
# Target sequence (P37231 whole entry, looked up): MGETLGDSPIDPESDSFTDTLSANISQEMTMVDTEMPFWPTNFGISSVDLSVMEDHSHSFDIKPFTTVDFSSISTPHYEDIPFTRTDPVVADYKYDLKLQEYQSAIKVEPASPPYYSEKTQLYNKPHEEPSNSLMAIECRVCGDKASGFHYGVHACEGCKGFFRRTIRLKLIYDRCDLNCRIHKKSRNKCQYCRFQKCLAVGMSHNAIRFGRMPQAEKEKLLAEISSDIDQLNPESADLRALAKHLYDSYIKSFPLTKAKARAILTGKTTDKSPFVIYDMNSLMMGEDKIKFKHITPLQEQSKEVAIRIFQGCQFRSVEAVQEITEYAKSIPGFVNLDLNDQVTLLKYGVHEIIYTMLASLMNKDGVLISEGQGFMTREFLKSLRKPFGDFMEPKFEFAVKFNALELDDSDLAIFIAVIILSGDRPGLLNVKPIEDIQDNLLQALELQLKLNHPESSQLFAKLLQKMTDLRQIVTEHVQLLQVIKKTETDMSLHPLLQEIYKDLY
# SRC1 TRFRET art = counter-screen for PPARgamma SRC-1 recruitment agonists: TR-FRET artefact; TR-FRET detection artefact counter-screen, emission ratio; active compounds read high; TR-FRET ratio at 8 µM; 99,000 compounds, 0.34% hits; in the data active = TR-FRET ratio above about 2300
# PPARg SRC-2 ag = agonists of SRC-2 recruitment by human PPARgamma | PPARgamma LBD-SRC-2 recruitment, biochemical | activation, % at 8 µM | 200,000 compounds, 0.34% hits; in the data active = activation above about 22%;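 also: 0% = vehicle and 100% = reference agonist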
# PPARg SRC1 recr = promotes SRC-1 coactivator recruitment by human PPARgamma; P37231; PPARgamma-SRC-1 coactivator recruitment biochemical assay; activation, % at 8 µM; 200,000 compounds, 0.41% hits; AID 631; in the data active = activation above about 19%;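 also: 0% = DMSO and 100% = reference agonist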
# TR-FRET SRC-2 ct = TR-FRET artefact, counter-screen to PPARgamma/SRC-2 agonist assay | active compounds read high | TR-FRET ratio at 8 µM | 200,000 compounds, 0.4% hits
# The depositor's hits bear a star; / = no result shown. Rule as the data show it, unless noted: active = TR-FRET ratio above about 2000; inactive = the rest.
SMILES,SRC3 TRFRET art,PPARg SRC3 recr,SRC1 TRFRET art,PPARg SRC-2 ag,PPARg SRC1 recr,TR-FRET SRC-2 ct
Oc1c(Br)cc(Br)cc1C=NCc1ccc(F)cc1,1714,3.4,2042,7.5,20.7*,1663
O=C(NCCCCNC(=O)c1ccc(Cl)s1)c1ccc(Cl)s1,/,-1.2,/,5.2,1.7,1432
COc1ccc(-c2cn3c(C)c(C(=O)Nc4ccncc4)sc3n2)cc1,/,-14.7,/,1.1,1.0,1516
C=CCNC(=O)c1c(Br)cnn1-c1ccc(C)cc1,1483,-2.6,1534,-4.6,3.5,1488
CCOc1ccccc1/C=N/NC(=O)CNC(=O)c1cccs1,1382,5.1,1775,7.2,-0.6,1659
COc1cc(NC(=O)c2ccc(Cl)cc2Cl)ccc1-c1cc2ccccc2oc1=O,/,18.2,/,16.7,13.2,2335*
CCCC(=O)NCc1ccc2c(c1)cc(C)n2C,/,-0.7,/,-2.1,8.7,1636
CC(=O)c1sc(NC(=O)c2ccc(C(C)(C)C)cc2)nc1C,2151*,16.6,2152,15.7,20.4,1990*
O=C(Nc1ccc([N+](=O)[O-])cc1)/C(=C/c1cccc([N+](=O)[O-])c1)NC(=O)C1CCCCC1,/,8.4,/,24.5*,-0.7,1705
CNC(=O)NC(=O)COC(=O)c1ccccc1OCc1ccccc1,1515,1.6,1795,1.4,7.0,1633
C=CCOc1ccc(C2C(C(=O)c3cccs3)=C(O)C(=O)N2c2nnc(C)s2)cc1 (stereo not drawn),/,14.6,/,17.2,11.3,1771
O=C(COC(=O)c1ccc(-c2nnc(-c3ccccc3)o2)cc1)c1ccccc1,1850,3.4,2073,14.8,5.4,2098*
CCOC(=O)c1c(NC(=O)CSc2nc(C)cc(C)c2C#N)sc(C(C)=O)c1C,/,10.5,/,62.5*,6.4,3647*
N#Cc1c(-c2ccc(Br)cc2)cc(-c2cccnc2)nc1N,2107*,10.5,1900,0.9,6.2,1568
COc1ccc(C2CC(c3ccccc3)=NN2C(=O)COC(=O)c2cc(S(=O)(=O)N3CCOCC3)ccc2Cl)cc1 (stereo not drawn),1778,3.8,2224,-6.8,-0.9,2080*
CCc1cc2cc3c(cc2nc1SCC(=O)Nc1cc(C)on1)OCO3,/,2.9,/,4.7,36.0*,1540
COc1ccc(-n2c(=S)[nH]c3c(sc(=S)n3-c3ccccc3)c2=O)c(OC)c1,1741,5.1,2160,5.6,4.0,1700
Cc1ccc(C)c(/C=N/n2cc(-c3ccccc3)[nH]c2=S)c1,1480,3.2,1705,5.0,-2.9,1728
COc1cccc(/C=c2/s/c(=C(\C#N)C(=O)N3CCOCC3)n(-c3ccccc3)c2=O)c1,/,48.4*,/,4.1,6.0,1688
CSc1cccc(NC(=O)CN2C(=O)c3ccccc3S2(=O)=O)c1,/,21.0,/,21.8*,0.0,1521
NNc1nc2c(-c3ccc(F)cc3)nnn2c2ccccc12,1482,6.0,1861,8.9,23.8*,1767
O=C(COC(=O)CNC(=O)c1ccc2c(c1)OCO2)Nc1ncc(Cl)cc1Cl,1418,-2.4,1590,-5.4,-6.3,1421
O=[N+]([O-])c1ccccc1-c1ccc(C(=S)N2CCCC2)o1,1731,1.4,2075,5.4,3.6,1992*
Cc1cc2cc(CNC(=S)Nc3ccc(OC(F)F)cc3)ccc2n1C,2435*,4.6,2282,11.4,11.0,2063*
CCOC(=O)c1[nH]c2ccc(C)cc2c1N,1835,5.8,2128,10.5,3.3,1458
SMILES,SRC3 TRFRET art,PPARg SRC3 recr,SRC1 TRFRET art,PPARg SRC-2 ag,PPARg SRC1 recr,TR-FRET SRC-2 ct
CCCN(CCC)CCCNC(=O)c1cc2c(=O)[nH]c3ccccc3c2n1C,1380,-1.2,1663,3.4,-1.5,1538
COCCN=c1scc(C)n1/N=C/C1CC2C=CC1C2 (stereo not drawn),1512,-3.5,1889,-8.8,-0.4,1445
CCOC(=O)CSC(=S)NC(=O)c1ccc(OC)cc1,2008,12.3,2487*,15.2,8.5,1985*
COc1ccc(NS(=O)(=O)c2cc(N/C(=N\S(=O)(=O)c3ccccc3)c3ccc(F)cc3)ccc2Cl)cc1,1443,-3.3,1795,2.0,-2.2,1385
O=C(O)CCCC(=O)Nc1cc([N+](=O)[O-])ccc1O,1851,5.2,1819,2.1,21.7*,1558
COc1ccc(S(=O)(=O)N2CCN(C3Cc4ccccc4C3)CC2)cc1,2079*,6.4,1748,-1.2,-6.3,1352
O=C(COC(=O)CSCc1ccccc1)NCc1ccccc1,1456,-2.5,1600,-3.1,-5.6,1536
Cc1ccc([N+](=O)[O-])cc1N,1774,-1.3,2200,5.3,2.1,1648
CCOC(=O)c1c(NC(=O)CSc2nnc(CNc3ccc(F)cc3)o2)sc(C(C)=O)c1C,/,33.7*,/,13.2,9.9,1619
CCN(CC)c1ccc(NC(=O)CSc2nc3ccccc3c(=O)n2-c2cc(S(=O)(=O)N(C)C)ccc2C)cc1,1479,-1.2,1519,-9.7,-6.3,1423
[O-]/C(=C(\C(=S)Nc1ccccc1F)[n+]1ccccc1)c1ccc(-c2ccccc2)cc1,1857,1.3,2348*,8.8,0.7,1913
O=C(CCc1nnc(Cc2ccc(-c3ccccc3)cc2)o1)NCCc1cccnc1,1669,2.3,1399,-0.1,6.6,1519
CSc1ccc(/C=C/C(=O)c2ccc(NC(=O)Cc3ccccc3)cc2)cc1,/,10.4,/,3.2,4.8,2038*
N#Cc1nc(-c2ccc(Cl)cc2)oc1NCC1CCCO1 (stereo not drawn),1685,-0.1,1536,7.9,1.8,1588
CC(C)Cn1c(N)c(C(=O)COC(=O)c2ccc([N+](=O)[O-])o2)c(=O)n(C)c1=O,1448,5.0,1937,12.2,3.4,1982*
CCc1ccc2nc(N3C(=O)C(O)=C(C(=O)c4ccco4)C3c3cccs3)sc2c1 (stereo not drawn),/,27.9*,/,36.1*,29.1*,2282*
O=C(COC(=O)c1ccc(Cl)c(S(=O)(=O)N2CCc3ccccc3C2)c1)Nc1ncc(Cl)cc1Cl,2156*,8.9,2306,-1.2,8.8,1932
COc1ccccc1C(=O)NCC(=O)OCC(=O)c1ccc2c(c1)-c1ccccc1C2,2088*,8.4,1947,16.2,3.7,1874
CCn1c2c(c3cc(OCC(C)C)ccc31)CCCC2=O,/,2.7,/,3.6,-3.5,1436
CCOC(=O)c1c(NC(=O)C2=C(C)NC(=S)NC2c2ccc(C)cc2)sc(C)c1C (stereo not drawn),1630,2.4,2914*,2.9,16.3,1494
O=C(CCC1CCCCC1)N1CCN(Cc2ccc3c(c2)OCO3)CC1,/,-0.4,/,2.7,-8.7,1330
CCOC(=O)c1oc2ccccc2c1NC(=O)CN1CCOCC1,1622,6.2,1928,3.1,3.1,1673
CCN(CC)S(=O)(=O)c1ccc(OC)c(NC(=S)Nc2ccc(C)c(C)c2)c1,1404,-5.4,1757,8.2,-4.0,1419
